Test results: PubChem BioAssay (Tox21)
Several values for one entry are separate records, joined by “and”; a condition that tells them apart may be missing. Equal entries are not always repeated. Records with an inconclusive call do not appear. Activity calls are given as the source filed them. The call rests on the fitted dose curve.

Columns and labels:
[1] = biological target: Acetylcholinesterase (Homo sapiens) (UniProt P22303); assay: Acetylcholinesterase (AChE) small molecule antagonists: colormetric cell-based qHTS assay (AID 1347395); further: nearly all actives have a fitted effect of over 30% in size; further: potency means the concentration at half of the fitted maximal effect
Sequence of Acetylcholinesterase (Homo sapiens) (P22303 whole entry, looked up): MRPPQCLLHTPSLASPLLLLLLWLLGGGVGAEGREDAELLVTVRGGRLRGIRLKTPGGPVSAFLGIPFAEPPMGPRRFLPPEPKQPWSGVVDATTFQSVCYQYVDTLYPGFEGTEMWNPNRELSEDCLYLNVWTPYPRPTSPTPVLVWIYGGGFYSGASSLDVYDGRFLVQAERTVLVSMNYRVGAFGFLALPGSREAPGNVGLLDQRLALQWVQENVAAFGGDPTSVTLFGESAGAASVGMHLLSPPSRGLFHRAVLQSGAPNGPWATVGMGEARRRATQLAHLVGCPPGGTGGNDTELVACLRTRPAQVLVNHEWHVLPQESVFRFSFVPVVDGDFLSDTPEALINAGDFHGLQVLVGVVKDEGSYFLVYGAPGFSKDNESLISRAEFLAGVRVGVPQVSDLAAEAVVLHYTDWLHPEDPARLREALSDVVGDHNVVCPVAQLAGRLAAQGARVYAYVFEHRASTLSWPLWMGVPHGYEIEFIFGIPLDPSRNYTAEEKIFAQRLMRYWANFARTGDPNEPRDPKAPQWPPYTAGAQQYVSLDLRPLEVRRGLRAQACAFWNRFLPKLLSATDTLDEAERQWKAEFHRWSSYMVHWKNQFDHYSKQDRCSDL
Summary of the method: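 SH-SY5Y cells attached overnight, exposed to compound 30 min at 37 C, then given DTNB/acetylthiocholine; after 90 min at 37 C, colorimetric thiocholine read gives cellular AChE activity.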

[2] = biological target: Acetylcholinesterase (Homo sapiens) (UniProt P22303); assay: Acetylcholinesterase (AChE) small molecule antagonists: enzyme-based qHTS assay (AID 1347397); conditions: Potency: AChE enzyme activity inhibition; outcome: AChE enzyme activity inhibition; further: nearly all actives have a fitted effect of over 55% in size; further: potency means the concentration at half of the fitted maximal effect
Summary of the method: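 Absorbance-based detection of thiocholine with DTNB served as the read-out. Recombinant human AChE was exposed to compound for 30 min at RT before a 10 min RT incubation with acetylthiocholine.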

[3] = biological target: Acetylcholinesterase (Homo sapiens) (UniProt P22303); assay: Acetylcholinesterase (AChE) small molecule antagonists: fluorescence cell-based qHTS assay (AID 1347398); conditions: Potency: AChE activity; outcome: AChE activity; further: nearly all actives have a fitted effect of over 50% in size; further: potency means the concentration at half of the fitted maximal effect
Summary of the method: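 Fluorimetric cell-based assay: intact SH-SY5Y cells, 30 min compound preincubation at 37 C, acetylthiocholine substrate with thiol probe Thiolite Green, 40 min RT development, fluorescence 490/520 nm.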

[4] = biological target: Acetylcholinesterase (Homo sapiens) (UniProt P22303); assay: Acetylcholinesterase (AChE) small molecule antagonists: enzyme-based qHTS assay with human liver microsomes (AID 1347399); conditions: Potency: qHTS inhibition; outcome: qHTS inhibition; further: nearly all actives have a fitted effect of over 60% in size
Summary of the method: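 Recombinant human AChE (50 mU/mL in the enzyme mix) and human liver microsomes (0.25 mg/mL final) were preincubated with compound and NADPH (0.25 mg/mL final) for 30 min at 37 C. Acetylthiocholine/DTNB was then added; thiocholine was read colorimetrically after 10 min at room temperature.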
On the % scale 0 is the no-effect control and ±100 the full control effect.

Cc1cc(C)c(C)cc1C
inactive: Potency [1] | Potency [2] | Potency [3] | Potency [4]

[Na+]
inactive: Potency [1] | Potency [2] | Potency [3] | Potency [4]

CCS(=O)(=O)c1ccc(OC)c(C(=O)OC)c1
inactive: Potency [1] | Potency [2] | Potency [3] | Potency [4]

C=C(C)c1cccc(C(=C)C)c1
inactive: Potency [1] | Potency [2] | Potency [3] | Potency [4]

CCOC(=O)C(C)(C)Oc1ccc(Cl)cc1
inactive: Potency [1] | Potency [2] | Potency [3] | Potency [4]

O=S(O)O
inactive: activity, negative = inhibition [1] 0.406% [at 23.6 µM] | activity change, negative = inhibition [2] -0.777% [at 23.6 µM] | activity change, negative = inhibition [3] 0.464% [at 23.8 µM] | activity change, negative = inhibition [4] -0.486% [at 23.6 µM]

CC(=O)OCCOC(C)=O
inactive: Potency [1] | Potency [2] | Potency [3] | Potency [4]

CCCCCCCCCCCCc1ccc(O)cc1
active: Potency [2] 63.3 µM
inactive: Potency [1] | Potency [3] | Potency [4]

CC(C)OC(=O)c1ccccc1
inactive: Potency [1] | Potency [2] | Potency [3] | Potency [4]

CN1C(=O)CC(C)(c2ccccc2)C1=O (stereo not given)
inactive: Potency [1] | Potency [2] | Potency [3] | Potency [4]

Cn1ccnc1
inactive: Potency [1] | Potency [2] | Potency [3] | Potency [4]

c1cc(CN2CCCCC2)cc(OCCCNc2nc3ccccc3s2)c1
active: Potency [1] 15.5 µM | Potency [2] 27.5 µM | Potency [3] 13.8 µM
inactive: Potency [4]

CCCC(=O)OC
inactive: Potency [1] | Potency [2] | Potency [3] | Potency [4]

CCOC(C)=O
inactive: Potency [1] | Potency [2] | Potency [3] | Potency [4]

COC(=O)c1ccc(C(=O)OC)cc1
inactive: Potency [1] | Potency [2] | Potency [3] | Potency [4]

Cc1cn([C@H]2C=C[C@@H](CO)O2)c(=O)[nH]c1=O
inactive: Potency [1] | Potency [2] | Potency [3] | Potency [4]

C[N+](C)(C)CC[N+]1(C)Cc2c(Cl)c(Cl)c(Cl)c(Cl)c2C1
inactive: Potency [1] | Potency [2] | Potency [3] | Potency [4]

CC(=O)Nc1ccc(N=Nc2cc(C)ccc2O)cc1
active: Potency [2] 22.4 µM
inactive: Potency [1] | Potency [3] | Potency [4]

COC(=O)C1=C(C)NC(C)=C(C(=O)OCC(C)C)C1c1ccccc1[N+](=O)[O-] (stereo not given)
inactive: Potency [1] | Potency [2] | Potency [3] | Potency [4]

COC(=O)CCCCC(CCSS/C(CCO)=C(\C)N(C=O)Cc1cnc(C)nc1N)SC(C)=O (stereo not given)
inactive: Potency [1] | Potency [2] | Potency [3] | Potency [4]

CCCc1ccccc1
inactive: Potency [1] | Potency [2] | Potency [3] | Potency [4]

CCc1ccc(C(c2ccc(CC)cc2)C(Cl)Cl)cc1
inactive: Potency [1] | Potency [2] | Potency [3] | Potency [4]

CN/C(=C\[N+](=O)[O-])NCCSCc1csc(CN(C)C)n1
active: Potency [1] 11.2 µM and 13.8 µM | Potency [2] 35.6 µM and 27.5 µM | Potency [3] 35.6 µM
inactive: Potency [4]

CNc1ncnc2nc[nH]c12
inactive: Potency [1] | Potency [2] | Potency [3] | Potency [4]

CCCCCCC/C=C/C=O
inactive: Potency [1] | Potency [2] | Potency [3] | Potency [4]

NC(=O)c1cnccn1
inactive: Potency [1] | Potency [2] | Potency [3] | Potency [4]

CN(C)CCOC(c1ccccc1)c1ccc(Br)cc1 (stereo not given)
inactive: Potency [1] | Potency [2] | Potency [3] | Potency [4]

C=C[Si](OCCOC)(OCCOC)OCCOC
inactive: Potency [1] | Potency [2] | Potency [3] | Potency [4]

COC(=O)c1cccnc1
inactive: Potency [1] | Potency [2] | Potency [3] | Potency [4]

c1ccc(OCc2ccc(CCCN3CCOCC3)cc2)cc1
inactive: Potency [1] | Potency [2] | Potency [3] | Potency [4]

O=C1C(c2[nH]c3ccc(S(=O)(=O)O)cc3c2O)=Nc2ccc(S(=O)(=O)O)cc21
inactive: Potency [1] | Potency [2] | Potency [3] | Potency [4]

O=C(c1ccccc1)c1ccc(O)c(O)c1O
inactive: Potency [1] | Potency [2] | Potency [3] | Potency [4]

C[C@H]1C[C@@H]2[C@H]([C@@H](O)C[C@@]3(C)[C@H]2CC[C@]3(O)C(=O)CO)[C@@]2(C)C=CC(=O)C=C12
inactive: Potency [1] | Potency [2] | Potency [3] | Potency [4]

c1cc[c]([Bi]([c]2ccccc2)[c]2ccccc2)cc1
inactive: Potency [1] | Potency [2] | Potency [3] | Potency [4]

CCOC(=O)C(O)c1ccccc1 (stereo not given)
inactive: Potency [1] | Potency [2] | Potency [3] | Potency [4]

O=S(c1cc(Cl)cc(Cl)c1O)c1cc(Cl)cc(Cl)c1O
inactive: Potency [1] | Potency [2] | Potency [3] | Potency [4]

CC(C)c1nc(CN(C)C(=O)N[C@H](C(=O)N[C@@H](Cc2ccccc2)C[C@H](O)[C@H](Cc2ccccc2)NC(=O)OCc2cncs2)C(C)C)cs1
inactive: Potency [1] | Potency [2] | Potency [3] | Potency [4]

O=S(=O)(O)CCS
inactive: Potency [1] | Potency [2] | Potency [3] | Potency [4]

CCCCCCOC(=O)C(C)C
inactive: Potency [1] | Potency [2] | Potency [3] | Potency [4]

C[C@]12C=CC(=O)C=C1CC[C@@H]1[C@@H]2C(=O)C[C@@]2(C)[C@H]1CC[C@]2(O)C(=O)CO
inactive: Potency [1] | Potency [2] | Potency [3] | Potency [4]

Cc1ccccc1C(N)=O
inactive: Potency [1] | Potency [2] | Potency [3] | Potency [4]

Oc1ccc2c(c1)OCO2
inactive: Potency [1] | Potency [2] | Potency [3] | Potency [4]

CCN1CCC[C@H]1CNC(=O)c1c(O)c(Cl)cc(Cl)c1OC
inactive: Potency [1] | Potency [2] | Potency [3] | Potency [4]

CC(=O)c1ccc2c(c1)N(CCCN(C)C)c1ccccc1S2
inactive: Potency [1] | Potency [2] | Potency [3] | Potency [4]

Nc1ccc2c(O)cc(S(=O)(=O)O)cc2c1
inactive: Potency [1] | Potency [2] | Potency [3] | Potency [4]

Cc1ccccc1S(N)(=O)=O
inactive: Potency [1] | Potency [2] | Potency [3] | Potency [4]

O=C(CO)[C@@H](O)[C@H](O)[C@H](O)CO
inactive: Potency [1] | Potency [2] | Potency [3] | Potency [4]

CCOC(=O)[C@H](CCc1ccccc1)N[C@@H](C)C(=O)N(CC(=O)O)C1Cc2ccccc2C1
inactive: Potency [1] | Potency [2] | Potency [3] | Potency [4]

NCCCOCCOCCOCCCN
inactive: Potency [1] | Potency [2] | Potency [3] | Potency [4]

COCCc1ccc(OCC2CO2)cc1 (stereo not given)
inactive: Potency [1] | Potency [2] | Potency [3] | Potency [4]

CC[C@]1(O)C[C@H]2CN(CCc3c([nH]c4ccccc34)[C@@](C(=O)OC)(c3cc4c(cc3OC)N(C=O)[C@H]3[C@@](O)(C(=O)OC)[C@H](OC(C)=O)[C@]5(CC)C=CCN6CC[C@]43[C@@H]65)C2)C1
inactive: Potency [1] | Potency [2] | Potency [3] | Potency [4]

COC(=O)CCS
inactive: Potency [1] | Potency [2] | Potency [3] | Potency [4]

Cc1ccc(C(=O)c2ccccc2)cc1
inactive: Potency [1] | Potency [2] | Potency [3] | Potency [4]

O=C1O[C@@H]2[C@@H](O)[C@H](O)O[C@@H]2[C@H]1O
inactive: Potency [1] | Potency [2] | Potency [3] | Potency [4]

S=C(S)NCCNC(=S)S
inactive: Potency [1] | Potency [2] | Potency [3] | Potency [4]

Cn1cc(S(C)=O)c(=O)c2ccc(F)cc21 (stereo not given)
inactive: Potency [1] | Potency [2] | Potency [3] | Potency [4]

NC(=O)N(O)[C@@H]1COc2cc(OCc3ccccc3)ccc21
inactive: Potency [1] | Potency [2] | Potency [3] | Potency [4]

CCCCCCCCCOS(=O)(=O)O
inactive: Potency [1] | Potency [2] | Potency [3] | Potency [4]

COS(=O)(=O)O
inactive: Potency [1] | Potency [2] | Potency [3] | Potency [4]

CN1Cc2c(N)cccc2C(c2ccccc2)C1 (stereo not given)
inactive: Potency [1] | Potency [2] | Potency [3] | Potency [4]
